Most compounds without a hit are left out; they make up all but 3.5% or so of the library.
MITF inh = blocks human microphthalmia-associated transcription factor. O75030. AlphaScreen MITF homodimerization, bead proximity signal. inhibition, % at 2.6 µM. actives 0.91% (n = 650,000). AID 1259374; in the data active means inhibition above about 50%;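 further: 0% = vehicle wells with protein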
FBW7 activator = activators of human E3 ligase FBW7; Q969H0; AlphaScreen FBW7–phospho-cyclin E peptide binding, activator screen; normalized activity (activation), % at 26.1 µM; actives 0.13% (n = 650,000); in the data active means normalized activity above about 1.9%;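 further: purified mutant Fbw7 with reduced substrate affinity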
Target sequence (Q969H0 whole entry, looked up): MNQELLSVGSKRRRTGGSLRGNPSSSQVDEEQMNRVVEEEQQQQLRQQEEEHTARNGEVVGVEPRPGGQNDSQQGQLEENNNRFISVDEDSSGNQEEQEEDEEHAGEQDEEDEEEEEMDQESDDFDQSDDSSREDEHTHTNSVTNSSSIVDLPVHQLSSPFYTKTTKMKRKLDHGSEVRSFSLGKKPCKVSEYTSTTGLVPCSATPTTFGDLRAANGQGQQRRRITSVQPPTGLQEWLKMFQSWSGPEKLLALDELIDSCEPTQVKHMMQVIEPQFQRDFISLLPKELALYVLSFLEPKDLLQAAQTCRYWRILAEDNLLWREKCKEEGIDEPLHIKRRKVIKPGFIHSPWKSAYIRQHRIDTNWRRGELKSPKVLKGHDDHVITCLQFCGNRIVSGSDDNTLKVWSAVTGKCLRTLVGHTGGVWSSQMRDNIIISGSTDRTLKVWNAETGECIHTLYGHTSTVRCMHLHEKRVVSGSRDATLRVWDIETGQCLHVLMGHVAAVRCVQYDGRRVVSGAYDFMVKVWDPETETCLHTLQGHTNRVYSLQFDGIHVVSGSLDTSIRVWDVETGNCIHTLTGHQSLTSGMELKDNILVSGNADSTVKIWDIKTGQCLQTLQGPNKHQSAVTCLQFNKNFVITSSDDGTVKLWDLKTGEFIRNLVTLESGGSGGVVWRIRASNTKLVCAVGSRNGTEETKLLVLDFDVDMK
TEAD-YAP block = TEAD-YAP interaction inhibition | HEK-TIYL cells, TEAD-Gal4/YAP UAS-luciferase luminescence | inhibition, % at 9.12 µM | actives 1.4% (n = 640,000); in the data active means inhibition above about 32%;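 further: 0% = median of test compound wells and 100% = reference inhibitor wells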
GPR151 activ = human GPR151 activation; Q8TDV0; PathHunter beta-arrestin GPR151 cells, luminescence; activation, % at 11.2 µM; actives 1% (n = 650,000); in the data active means activation above about 4.9%;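 further: 0% = median of compound wells and 100% = cells with positive control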
* hit, by the source's call.

SMILES | MITF inh | FBW7 activator | TEAD-YAP block | GPR151 activ
CC1(C)Cc2c(c(N3CCOCC3)nc3snc(N)c23)CO1 | 7 | 0 | 36* | 1
C=CCOc1cccc(/C=C2\C(=O)N(CCc3ccc(OC)c(OC)c3)C(C)=C2C(=O)OC)c1 | 61* | 0 | -13 | 0
O=C1c2ccccc2C(=O)N1c1ncc(Cc2cc(Cl)ccc2Cl)s1 | 9 | 0 | 9 | -1
CC(C)(C)c1ccc2c(c1)NC(=O)CO2 | -14 | 0 | 35* | 0
CN(CC12CC3CC(CC(C3)C1)C2)C(=O)C(C)(C)C | -7 | 0 | -8 | 1
CN(C)CC(=O)N1c2ccccc2CCc2ccc(N)cc21 | -3 | 0 | -10 | 1
c1ccc(Nc2nc(Nc3ccc4ncccc4c3)nc3c2ncn3-c2ccccc2)cc1 | 7 | 1 | 42* | -2
OCCNc1nc(-c2cccs2)nc2c1ncn2-c1ccsc1 | 33 | 0 | 67* | 0
CN1CCN(C(=O)CN(c2cccc(Cl)c2)S(=O)(=O)c2ccc(Cl)cc2)CC1 | 11 | 0 | -3 | 1
CCn1c(COc2ccc(Cl)cc2)nnc1SCCN1CCCC1 | 18 | 0 | 5 | 0
COc1ccc([N+](=O)[O-])cc1NC(=O)c1cnc(N2CCN(c3ccccn3)CC2)c2ccccc12 | 14 | 0 | -6 | 0
COc1cc(-c2nn3cc(-c4ccccc4)nc3s2)cc(OC)c1OC | 5 | 1 | -30 | 0
CCOc1cc(C(NC(=O)Cc2ccccc2)NC(=O)Cc2ccccc2)ccc1OCc1ccccc1 | -8 | 0 | 0 | -1
COCCNC(=O)[C@@H]1C[C@H](NCc2ccc(C(C)C)cc2)CN1Cc1ccccc1Cl | 7 | 1 | -10 | 1
COc1cccc(-c2cnc3ccc(NCC4CC4)nn23)c1 | -11 | 0 | 47* | 0
O=C(Cn1[nH]c(=O)c2ccccc2c1=O)NCc1cccnc1 | 2 | 0 | 10 | 0
CO[C@H]1O[C@@H]2O[C@@]3(C)CC[C@H]4[C@H](C)CC[C@@H]([C@H]1C)[C@@]24OO3 | 9 | 0 | 2 | 1
CSCCOC(=O)c1[nH]c2c(c1C)C(=O)CC(c1ccco1)C2 (centres undefined) | 13 | 0 | 50* | 2
O=C(COc1ccc(Cl)cc1)Nc1cccc(NC(=O)c2ccco2)c1 | 8 | 0 | 47* | -1
COc1ccc(/C=N/NC(=O)c2cccnc2)cc1Cn1cnc([N+](=O)[O-])n1 | 11 | 0 | 45* | 0
CC(=O)Nc1ccc(Nc2ccnc(Nc3ccc4ncccc4c3)n2)cc1 | 5 | 0 | 37* | -1
Cn1c(=O)c2ncn(CC(=O)N/N=C/c3cc(Br)ccc3O)c2n(C)c1=O | 63* | -1 | 12 | -1
CC1=C/C(=C/c2ccco2)C(=O)O1 | 65* | 0 | 1 | 1
Cc1ccc(Cn2cc(-c3ccccc3)ccc2=O)cc1 | 5 | 0 | -2 | 0
COc1cccc(Cn2ccn(-c3cccc(Cl)c3)c(=O)c2=O)c1 | -3 | 0 | 53* | -2
SMILES | MITF inh | FBW7 activator | TEAD-YAP block | GPR151 activ
O=c1/c(=C/c2ccc(O)c(Cl)c2)sc2nc3ccccc3n12 | -12 | 0 | 53* | -1
COc1ccc(NC(=O)N2CCN(c3cc(N4CCOCC4)ncn3)CC2)cc1 | 2 | 1 | -4 | -1
O=C(O)c1ccc(N2C(=O)c3cccnc3C2=O)cc1 | 40 | -1 | 8 | 0
Nc1nc(SCCCC(=O)NCCO)nc2sc3c(c12)CCCC3 | 15 | 2.3* | 13 | -1
CN(C1CCCCC1)S(=O)(=O)c1ccc(NC(=O)c2ccc(F)cc2)cc1 | 8 | 0 | 4 | 5
CCCCOc1ccccc1NC(=O)Cn1c(-c2nonc2N)nc2ccccc21 | -5 | 0 | 54* | -1
CC(=O)N1CC(C)Sc2cc(S(=O)(=O)N3CCN(Cc4ccccc4)CC3)ccc21 (centres undefined) | 14 | 0 | 49* | 0
COc1ccc(OC)c(Nc2ncnc3c2cnn3-c2cccc(C)c2)c1 | -8 | 0 | 42* | 0

Source: PubChem BioAssay (The Scripps Research Institute Molecular Screening Center)
